# Test results: the supplement of paper PMC6555819
# Test system: PPARg:RXRa IVT, anti-PPARg (NR concentration 270 nM, RXRa partner concentration 90 nM)
# Assay: PBM binding z-score (relative to random genomic background probes); higher = stronger binding; sequences stand for … in GC…GCGATTGACAGCGTAGAATGAAGG
# Method in brief: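 Regression normalization was applied to scanned fluorescence from custom Agilent 4×180K protein-binding microarrays. Before scanning, arrays were incubated 1 h with ligand-free nuclear receptor dimers, and binding was detected with antibodies against each partner (one per run). Binding z-scores use the random background probes as reference.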
row,Sequence,PBM binding z-score
1,ACTCGGAGGACAAGGGTCAGAGCTACGCCAGTGA,1.88
2,AGAATTAGGTTATACGTAGATCAGGGAAGAAAGT,4.61
3,ATATGTAGGTTATCGGTTCATTCAGTTTGCGCAT,7.09
4,TCTGCTAGGTCAGTTGGTAAGCTAACGAGCTGCC,2.46
5,ACTAGCAGGCCAAGGGTCACTCAGGATTAGTCCG,3.72
6,CCTAGAAGGCCAGGGTCACTCAAGCATTTCGCTT,0.709
7,ATCTCTAGGTAAAGTTCAGTGTAAGATCGATAGA,2.9
8,CTAACTAGGTCAAGGACAGTGAATCTCCGCACGC,8.66
9,ACTATTAGGTGACTTAGGGCAACCGATACGACGC,3.9
10,CCTACTGGGCCAAAAAGATCATTGATGCCGATAA,2.44
11,CCAGACAGGTGAAAGGTAACTCGGTCTGGTACGC,2.9
12,TCTAGTTGGTCAAAGGTCACACATTCGAAATGCG,6.33
13,TCTAGTTGGTCGAAGGTCACACACTCGAAATGCG,3.68
14,ATCTCTAGCTAACCAAGTTCAGTGAATGCCGAAC,-0.0463
15,CGTCCAAGGTCAGCAAGTCAGTGAAAGCGACGTG,2.52
16,ATCGAAAGGTCGATGTGAGTATAGAGAAAGGGAA,1.15
17,TTACCAAGGTGAACGTCGTTGATCCCTCTGTAGA,3.17
18,AGAACGAGGGCACGCTGAGTTGATAGCAGAGTAG,3.81
19,CATACAGGGTCAGCTAGGCGAGAGTAGGGACGGC,2.05
20,CGTCCATGGTCAATGCTAGGTCAGTGAAAGCATT,0.623

row,Sequence,PBM binding z-score
1,CCGACTGGTGCAGAAAGGTTACCATACCATCCGG,-0.294
2,ATACGTAGGTTAGCTGGGGTCATTCAGACTAGGC,1.51
3,TCTAGTTGGTCACGGTGGTCACACACGACGGGTA,3.35
4,ATATGTAGGTTAAGGGTTATTCAGGTTGGTTCGC,7.51
5,TCTGCTACGTCAGTTGGTCAGCTAACGAGCTGCC,-0.135
6,TCATATAGGTAAACAGGGGAAAGTCCGTAAGTTA,3.46
7,ACTATTAGTTGAGACGAGGGCAACCGCTAGGTTG,0.177
8,TCTCTGAGGACACGAAAGGTCAGAGCTCGACATC,2.12
9,CCTAATGGGCCACGAAAGGTCATTGATTCAGTGA,4.1
10,TCTAGTTGGTCAAAGGTCACACGCTCGAAATGCG,6.36
11,CCTATTGGGCCATCAGGTCATTGATATCAACGTT,3.39
12,TGAATGAGGTTAAAGAGCAGGGAACGTGGCGTCG,3.24
13,GTTCGGAGGACAAGGTCAGAGCTTTGTCCGTAGA,0.927
14,TCATATAGGTAATACAGGTGAAAGCCGGCATCTA,3.6
15,GCTTACGGGTCAAAGGTTATTGCATGAATAGAAT,5.79
16,TCTAGTAGGTTACCAATGGGGCATTCAGCTTTCT,5.27
17,CGAACGATGGCATGAGTTGATAGCAAATGCCGAT,-0.676
18,CCGACTGGGGCCGAAAGGTTACCATACCATCCGG,0.138
19,CGTCCAAGGTCAAAGGTCAGTTAAGAGATGACGG,5.71
20,CCTAGCAGGCCAGGGTCACTCAAGCATTTCGCTT,0.98
